# Screening data deposited in PubChem BioAssay by National Center for Advancing Translational Sciences (NCATS).
# SW480 rerep: DNA re-replication induction in SW480 cells; Potency, µM (doses to about 46.1 µM), hits mostly activators; SW480 DNA re-replication, Hoechst DNA content imaging, 48 h; 1.8% of 340,000 active; further: nearly all actives have a fitted effect of over 55% in size
#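 SW480 cells exposed to compounds for 48 hr at 37 C, 5% CO2, then Hoechst-stained 40 min. Nuclear DNA content imaged by fluorescence scanning (405 nm excitation, 500-530 nm emission); re-replication scored as increased high-intensity nuclei.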
# IL1B secr inh: inhibitors of inflammasome signaling (IL-1 beta secretion); THP-1 LPS/ATP IL-1B secretion, AlphaLISA, 16 h; stronger effect = lower value; activity change, % at 57.5 µM; 4.7% of 360,000 active; AID 743279; in the data active means activity change below about -50%; inconclusive means mostly about -30% to -49%
#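 THP-1 cells pretreated 1 hr with compounds (up to 57.5 uM final), then stimulated with LPS (250 ng/mL final) plus ATP (1.25 mM final); secreted IL-1B measured by AlphaLISA after 16 hr, decreased signal indicating inhibition.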
# MCF10A rereplic: DNA re-replication induction in MCF 10a cells; Potency, µM (doses to about 46.1 µM), usual class: activators; MCF 10A DNA re-replication, Hoechst nuclear intensity, 48 h; AID 624296; 2.9% of 350,000 active; further: nearly all actives have a fitted effect of over 50% in size
# VP16 counter: Gal4-VP16 reporter inhibition counter-screen. Drosophila S2 Gal4-VP16 UAS-luciferase, luminescence, 20 h. Potency, µM (doses to about 53.6 µM), actives largely listed as inhibitors. 3.5% of 310,000 active. AID 2546;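 further: Gal4-VP16 expression switched on by copper sulfate through the metallothionein promoter; nearly all actives have a fitted effect of over 50% in size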
# RORgamma inh: ROR gamma (mouse) transcription inhibition | P51450 | Drosophila S2 Gal4-RORgamma UAS-luciferase reporter, 20 h | Potency, µM (top dose mostly 53.6 µM), hits mostly inhibitors | 5.4% of 310,000 active; further: nearly all actives have a fitted effect of over 60% in size
# Target sequence (P51450 whole entry, looked up, the tested form may be a part): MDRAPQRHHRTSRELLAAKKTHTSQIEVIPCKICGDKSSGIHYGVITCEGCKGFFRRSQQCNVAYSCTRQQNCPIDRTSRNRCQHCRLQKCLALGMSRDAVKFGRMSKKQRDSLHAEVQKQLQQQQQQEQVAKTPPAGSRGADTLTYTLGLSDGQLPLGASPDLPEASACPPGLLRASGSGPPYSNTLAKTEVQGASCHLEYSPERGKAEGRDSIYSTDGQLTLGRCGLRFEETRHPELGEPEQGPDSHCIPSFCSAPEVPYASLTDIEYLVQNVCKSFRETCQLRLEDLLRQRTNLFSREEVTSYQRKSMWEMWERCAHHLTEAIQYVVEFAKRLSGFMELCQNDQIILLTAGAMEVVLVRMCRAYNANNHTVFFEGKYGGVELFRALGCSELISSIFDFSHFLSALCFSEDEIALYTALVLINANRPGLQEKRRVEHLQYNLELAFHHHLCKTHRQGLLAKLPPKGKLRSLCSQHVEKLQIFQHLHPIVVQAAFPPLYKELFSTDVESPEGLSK
#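 Schneider cells (Drosophila), stable Gal4 DBD–ROR gamma + UAS-luc; 1 hr cmpd preincubation; Cu2+ induction 700 uM final; 20 hr ambient; luminescence.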
# Numbers stand for hits; i = inactive; ? = inconclusive; nt = no result given; [ ] = another dose, or the depositor's remark. In the library only some 11% were active in any assay of this set; here they are far more common. Unless noted, the call rests on the fitted dose curve; in most records, active means well fitted curve in the direction sought with a large enough effect; inconclusive means small, poorly fitted or top-dose-only effect, or another doubt; inactive means no such curve, though single readings can be large; an effect the other way counts as inactive or inconclusive.
SMILES,SW480 rerep,IL1B secr inh,MCF10A rereplic,VP16 counter,RORgamma inh
O=C(Cc1ccc(Cl)c(Cl)c1)Nc1cccc(S(=O)(=O)N2CCOCC2)c1,i,-80,i,i,i
CCn1c(SCC(=O)Nc2nc(-c3ccc(C)cc3)cs2)nnc1-c1ccccc1O,i,-51,i,i[0.365 µM],?
COc1ccc(C2CC(c3ccccc3)=NN2c2ccc(N)cc2)cc1 (configuration not stated),23µM,?,16µM,i,i
Cc1ccc(CN2CCN(Cc3ccco3)CC2)cc1,i,i,i,i,i
CCOC(=O)c1cc(-c2ccco2)nc2c1c(C)nn2-c1ccccc1,i,i,9.2µM,?,i
CC(=O)Nc1ccc(/C=C(\C#N)C(=O)NC2CCCCC2)cc1,i,-85.5,i,i,i
C/C(=N\NC(=O)c1cccc(C)c1)c1ccc(N2CCOCC2)cc1,i,i,i,i,?
COc1ccc(CN2CCC(Oc3ccc(C(=O)N4CCCCC4)cc3)CC2)cc1C,i,-53.1,i,i,i
CCCCCCCCCCCCCCCCn1cc[n+](Cc2ccccc2)c1C,nt,nt,nt,7.1µM,?
O=[N+]([O-])c1ccc(/C=N/Nc2nc(-c3ccccc3)c3cc(Br)ccc3n2)o1,i,i,i,i,i
COc1ccc2nc(N/C(N)=N/C(=S)Nc3ccccc3)nc(C)c2c1,i,-87,i,4.5µM,0.79µM
N#C/C(=C\c1cc2c(cc1Br)OCO2)c1ccc(C(=O)O)cc1,i,i,i,i,i
O/N=C/c1ccccc1OCc1ccc(Cl)cc1,i,-95.8,?,i,i
O=C1[C@H]2C(c3ccccc3)=NN(c3ccccc3)[C@H]2C(=O)N1c1ccccc1,i,i,0.65µM,i,i
Cc1cccc(Nc2nc(-c3ccncc3)cs2)c1,?,i,?,i,i
Cc1ccc(C(=O)Nc2nnc(NC(=S)Nc3ccccc3)s2)cc1,i,i,?,1.1µM,0.28µM
O=S(=O)(c1ccccc1)c1nc(-c2ccc(Cl)cc2)oc1NCCCN1CCOCC1,i,-65,i,nt,nt
O=C(c1ccco1)N1N=C(c2ccc(Br)cc2)CC1(O)C(F)(F)F (configuration not stated),i,-63,?,?,7.1µM
CCOc1ccc2[nH]cc(S(=O)(=O)c3ccc(F)cc3)c(=O)c2c1,i,i,i,13µM,i
C=CCC[C@@H](Cc1ccc(F)cc1)C(=O)OC[C@H](Cc1c[nH]c2ccccc12)NC(=O)[C@H](CC=C)CC(=O)NCCO,i,-57.2,?,nt,nt
O=C(Nc1cccnc1Cl)c1ccc(Cl)c([N+](=O)[O-])c1,23µM,i,i,i,i
O=C1C(=O)N(Cc2cccnc2)C(c2cccc(Br)c2)/C1=C(/O)c1ccc2c(c1)OCO2 (configuration not stated),i,i,i,i,i
C=C1C=C(Br)C2(OCCCO2)[C@H]2OC12 (some centres not stated),nt,nt,nt,i[10 µM],i[10 µM]
COc1ccc(C2=NCN(c3ccc(C)cc3)C(=S)N2)cc1,i,i,i,2.8µM,i
CCc1nn2cc(-c3ccccc3)nc2s1,i,i,i,nt,i[0.365 µM]
SMILES,SW480 rerep,IL1B secr inh,MCF10A rereplic,VP16 counter,RORgamma inh
CCCCCCOC(=O)CC1CC(C(C)=O)C1(C)C (configuration not stated),i,i,i,nt,nt
Nc1ccn(C2OC(CO)C(O)C2F)c(=O)n1 (configuration not stated),nt,i,nt,nt,nt
CCCCn1c(C)cc2c(c1=O)C1O[C@](c3ccc(OC)cc3)(Cc3cc(OC)c(OC)cc31)O2,nt,nt,nt,i[10 µM],i[10 µM]
COc1cccc(OCCOc2c(OC)cccc2OC)c1,i,-60,i,i,i
CC(=O)c1cccc(NC(=O)CSc2nc(=O)n(CCN3CCOCC3)c3c2CCCC3)c1,i,?,i,nt,nt
c1ccc(COc2ccc(CNCc3cccs3)cc2)cc1,i,i,?,16µM,?
COc1cccc(CNc2ccc(S(N)(=O)=O)cc2)c1OC,18.4µM,i,i,i,i
C=CCCCCCCC=C,nt,nt,nt,i,i
O=C(NCCCN1CCOCC1)c1ccc2c(=O)n(-c3ccc(F)c(Cl)c3)c(=S)[nH]c2c1,?,i,?,i,i
COc1cccc2c1C(=N)c1c(O)c3c(c(O)c1C2=O)CC(O)(C(C)=O)CC3OC1CC(N)C(O)C(C)O1 (configuration not stated),?,-102.2,i,nt,nt
COc1ccc(C(=O)OCC(=O)Nc2cc(S(=O)(=O)N3CCOCC3)ccc2N2CCCC2)cc1,i,-64,i,i,i
COc1ccc(-c2sc3ccccc3c2C#Cc2cncn2C)cc1,i,?,?,nt,nt
CCOC(=O)c1ccc(S(=O)(=O)N2CCC(C(=O)NCC3COc4ccccc4O3)CC2)cc1 (configuration not stated),nt,i,nt,nt,nt
Oc1ccccc1-c1cc(C(F)(F)F)[nH]n1,nt,nt,nt,i,?
O=[N+]([O-])c1cc(Br)c(O)c(C=Nc2ccc(N3CCOCC3)cc2)c1,i,i,?,i,i
CCN(Cc1ccccc1)S(=O)(=O)c1ccc(C(=O)Nc2nnc(C3CC3)o2)cc1,?,i,i,0.56µM,i
COc1ccc(NC(=O)Cc2nnc(SCC(=O)c3ccccc3)n2C)cc1,i,i,i,i,i
COc1ccc(OC2(C)CCN(Cc3ccccc3OC(F)F)C2)cc1 (configuration not stated),nt,i,nt,nt,nt
O=[N+]([O-])c1cc(C(F)(F)F)ccc1NCCCCNS(=O)(=O)c1ccc(Cl)cc1,?,-56.2,i,?,i[10 µM]
OC(CCc1ccncc1)c1ccccc1 (configuration not stated),i,i,i,nt,nt
Cc1ccc2cc(NC(=O)c3ccc(C(C)(C)C)cc3)ccc2n1,?,-101,?,i,i
O=C(Nc1ccc(F)cc1F)Nc1csc2ccccc12,i,-92.3,i,?,i
C[C@@H]1CN([C@@H](C)CO)C(=O)c2cc(Br)cnc2O[C@@H]1CN(C)S(=O)(=O)c1ccc(F)cc1,nt,i,nt,nt,nt
Cc1cc(C)cc(/C=C/C2OCC(O)C2Oc2ccc(C3CCCC3)cc2)c1 (configuration not stated),nt,nt,nt,i[10 µM],i[10 µM]
COc1ccccc1N1CCN(CC(=O)Nc2nccs2)CC1,i,i,i,i,i
Cc1cc(C)n(-c2nc(N(C)C)nc(N3CCOCC3)n2)n1,?,i,i,?,3.16µM
CN(CCOc1cccc2ccccc12)Cc1ccccc1,i,i,i,i,i
Cc1c(C(=O)N2CCCC2)oc2c1-c1nn(CC(=O)NCCCOC(C)C)cc1CC2,i,i,i,i,i
CCOc1ccc2nc(NC(=O)CCn3cccc3)sc2c1,i,i,i,?,5µM
Cc1cc(C(=O)Cn2nnc(-c3ccc(Cl)cc3)n2)c(C)n1CC1CCCO1 (configuration not stated),i,-71,?,32µM,i
